# Measured values from PubChem BioAssay AID624305 (National Center for Advancing Translational Sciences (NCATS), 2012).
# Results filed as inconclusive are left out. Unmarked numbers belong to inactive results. Active and inactive are the calls of the source. Calls follow the shape of the dose curve; as a rule, active = well fitted activation curve with a large enough effect; inconclusive = small, poorly fitted or top-dose-only effect; inactive = no such curve, though single readings can be large or run the other way.
# Assay: qHTS assay for re-activators of p53 using a Luc reporter: Hit Validation; also: nearly all actives have a fitted effect of over 75% in size; as to activation: 0% is about no effect
# Conditions: p53-responsive luciferase reporter cells, luminescence, H1299 line expressing heat-sensitive Ala138Val p53; series mostly up to 46.1 µM; activation: at the top concentration
# Description: The p53 tumor suppressor plays a key role in suppression of tumorigenesis and in human carcinogenesis. It is frequently found inactivated in human cancers, mainly by point mutation. These point mutations are found in a wide variety of human cancers and a majority of them affect the DNA binding domain of the protein. The point mutations either alter native p53 conformation or abolish DNA contact. Additionally, cancer cells with p53 mutations are more resistant to chemo-radiation therapies.
# In order to find activators to reactivate this important protein, a cell-based screen for p53-dependent luciferase-reporter expression was developed. A p53-null H1299 lung cancer cell line was stably co-transfected with a temperature sensitive p53 mutant, p53-A138V, and a p53-responsive BP100-luciferase reporter. This cell model has previously been characterized in a gene chip profiling experiment for p53 activation. By lowering the culture temperature from 37 deg C (mutant p53 conformation) to 32 deg C (w.t. p53 conformation), a 30-60 fold increase in activation of luciferase activity is observed. At assay temperate, 37 deg C, basal reporter expression is very low and after the addition of detection reagent, a luminescent read-out is carried out. This is the hit validation assay, confirming the hits identified from the primary screen.
# NIH Chemical Genomics Center [NCGC]
# NIH Molecular Libraries Probe Production Centers Network [MLPCN]
# Assay Provider (PI): Yi Sung, University of Michigan at Ann Arbor
# 5ul of 1000 cells per well are dispensed in all wells except column 4, into white solid-bottom TC-treated Kalypsys plates. The cells are kept in Opti-MEM and supplemented with 10% FBS and dispensed using a Multidrop (Thermo). Then using the Kalypsys pin-tool, 23nl of compounds are pinned. The compounds are starting concentration at 10mM, with 1:5 dilution, 4 points, and the control compound nocodazole is pinned in column 1 at 25mM, 1:3 dilution, in duplicate, 25mM nocodazole is pinned in column 2. Please note, all concentrations are working concentrations. 5ul of 1pM purified luciferase enzyme is dispensed using the Kalypsys dispenser in column 4. Plates are incubated for 24 hrs at 37 deg C, 5% CO2, and 95% humidity. Then 4ul of the detection reagent Amplite (ABD Bioquest) is added using the Kalypsys dispenser. Plates are incubated for 10 min at ambient room temperature and are then read on the ViewLux (Perkin Elmer) using a clear filter for a luminescent read-out.
# Potency is read from the fitted curve at half-maximal effect.
Compound,activation,Potency
N#C/C(Cn1c[n+](NC(=O)Nc2ccccc2)cn1)=N/O,33.3%,–
COc1ccc2oc(C(=O)OCC(=O)NCCN3C(=O)CSC3=O)c(C)c2c1,-18.8%,–
Cc1ccc(C(=O)c2cc([N+](=O)[O-])ccc2N2CCCCC2)cc1C,-17.7%,–
O=C(O)C1C2C=CC(C2)C1C(=O)Nc1ccccc1Br (stereo not given),2.08%,–
CN(C)c1ccc(/C=N/Nc2nncc3ccccc23)cc1,–,0.366 µM (active)
COc1ccccc1C(=O)CSc1nccn1C,31.8%,–
CC(Sc1nc(N)cc(=O)[nH]1)C(=O)NNC(=O)c1cccc(Cl)c1 (stereo not given),-18.8%,–
O=C(O)/C=C/c1nc(-c2ccccc2)n2ccccc12,9.9%,–
CC12CN(C(=O)c3cccc([N+](=O)[O-])c3)C3(C#N)CC1CCC23C (stereo not given),-21.4%,–
COc1ccc(C(=O)Nc2nnc(C(F)(F)F)s2)cc1,–,10.3 µM (active)
Cn1c(=N)n(CC(=O)c2ccc(Cl)c(Cl)c2)c2ccccc21,–,0.58 µM (active)
CCOP(=O)(OCC)C(NC(=O)Nc1ccccc1)C(N)=O (stereo not given),-4.69%,–
Cc1noc(C)c1C(=O)Nc1nc(-c2ccc(F)cc2)cs1,-25% [at 9.22 µM],–
Cc1ccnc(NC(=S)NC(=O)c2cccs2)c1,–,0.082 µM (active)
Cc1ccc(NC2=C(Cl)C(=O)c3ccccc3C2=O)cc1,-89.1%,–
COc1ccc(-n2cc(-c3ccccc3)[nH]c2=S)cc1,–,11.6 µM (active)
O=C(NC(=S)NCCc1ccccc1)C1CCCCC1,–,23.1 µM (active)
Cc1ccc(C(=O)NCC(=O)N2CCCCCC2)cc1,26%,–
COc1ccc(C(=O)O/N=C(\N)c2ccccc2)c(OC)c1,–,0.366 µM (active)
COc1ccc2cc(C3(C)NC(=O)N(CC(=O)Nc4c(C)n(C)n(-c5ccccc5)c4=O)C3=O)ccc2c1 (stereo not given),-22.9%,–

Compound,activation,Potency
CC(C)(C)c1ccc(S(=O)(=O)N2CCSC2)cc1,-4.43% [at 9.22 µM],–
CC(=O)Nc1ccc(Nc2cc(C)nc3c(-c4ccccc4)cnn23)cc1,–,0.116 µM (active)
Cc1cccc(N2CCN(S(=O)(=O)c3ccc4c(c3)CCC(=O)N4)CC2C)c1 (stereo not given),-12%,–
C/C(=N\NC(=S)NC1CCCCC1)c1ccccc1,-80.2%,–
COc1ccc(-c2cc(=O)c3ccccc3s2)cc1,–,4.11 µM (active)
O=C(Oc1ccccc1/C=C\C(=O)c1cc2ccccc2o1)c1cccc(F)c1,–,0.206 µM (active)
O=C(COC(=O)CNC(=O)c1ccc([N+](=O)[O-])o1)Nc1ncc(C(F)(F)F)cc1Cl,-84.4%,–
CC(C)(C)NC(=O)C(c1ccc(Cl)cc1)N(CCO)C(=O)c1snc(C(N)=O)c1N (stereo not given),-2.08%,–
CCCN1CCC(NC(=O)Cc2ccc(C)cc2)CC1,-2.6%,–
CC(C)C(=O)OCC(=O)Nc1ccc(N=Nc2ccccc2)cc1,–,5.8 µM (active)
CCOc1ccc(NC(=O)/C=C/c2ccccc2)c([N+](=O)[O-])c1,–,5.17 µM (active)
C/C(=N\NC(=O)c1cc(C)nc2ccccc12)c1ccccn1,–,16.4 µM (active)
C/C(=N\N=c1/scc(C)n1Cc1ccco1)c1cccc([N+](=O)[O-])c1,17.7%,–
COc1ccccc1C(=O)CC(=O)c1ccccc1,2.08%,–
Cc1ccc2nc(-c3ccc(NC(=O)CN4C(=O)c5ccccc5C4=O)cc3)sc2c1,–,5.17 µM (active)
Nc1cccc(-c2nc3ccc(C(=O)c4ccccc4)cc3[nH]2)c1,–,2.06 µM (active)
c1ccc(-c2cn3c(n2)-c2ccccc2C3)cc1,–,0.206 µM (active)
Cc1ccc(C)c(OCC(O)CN2C(C)CCCC2C)c1 (stereo not given),24%,–
CCC(=O)c1ccc(OC(=O)Cc2ccc(OC)cc2)cc1,4.69%,–
COc1cc(OC)cc(C(=O)NNC(=O)c2ccccn2)c1,-2.08%,–
